# Source: the supplement of paper PMC3334620
# The full ranking holds about 33,000 sequences; the median of “E-score (-0.5 to 0.5)” is about -0.041, and the highest 2% start at about 0.37. Shown is part of a subset that was picked to be rich in the highest values.
# Biological target: T1, Ecm22 (UniProt Q05958)
# T1 sequence: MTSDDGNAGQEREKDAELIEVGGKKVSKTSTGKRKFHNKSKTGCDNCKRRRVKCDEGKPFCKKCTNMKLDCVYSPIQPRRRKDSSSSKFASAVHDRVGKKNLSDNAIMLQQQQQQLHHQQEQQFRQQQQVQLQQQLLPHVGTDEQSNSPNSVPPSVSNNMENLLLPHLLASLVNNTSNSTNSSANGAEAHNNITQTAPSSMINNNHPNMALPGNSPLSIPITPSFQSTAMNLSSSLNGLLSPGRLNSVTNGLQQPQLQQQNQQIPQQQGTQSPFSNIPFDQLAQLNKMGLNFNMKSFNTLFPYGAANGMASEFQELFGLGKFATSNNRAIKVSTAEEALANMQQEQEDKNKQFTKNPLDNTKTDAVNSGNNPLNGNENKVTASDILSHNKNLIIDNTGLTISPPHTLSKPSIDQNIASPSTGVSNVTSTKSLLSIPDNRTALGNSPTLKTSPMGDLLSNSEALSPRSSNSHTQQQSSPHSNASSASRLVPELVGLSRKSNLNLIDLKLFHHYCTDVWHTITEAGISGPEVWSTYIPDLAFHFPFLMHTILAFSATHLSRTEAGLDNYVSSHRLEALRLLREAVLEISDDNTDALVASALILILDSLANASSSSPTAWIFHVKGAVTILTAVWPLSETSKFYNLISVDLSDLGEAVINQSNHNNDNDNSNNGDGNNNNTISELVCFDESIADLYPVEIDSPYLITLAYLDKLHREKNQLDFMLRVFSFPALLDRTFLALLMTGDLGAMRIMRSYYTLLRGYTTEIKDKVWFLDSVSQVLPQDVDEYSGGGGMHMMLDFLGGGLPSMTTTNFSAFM
# Assay: PBM E-score (8-mer binding enrichment) (E-score (-0.5 to 0.5)); higher = stronger / more preferred TF binding
# Settings: protein concentration: 200 nM; construct: GST-full length
# How it was run: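 Each ungapped eight-base word and its reverse complement, pooled, received an E-score from the Universal PBM Analysis Suite. Underlying scans, normalised with masliner, recorded fluorescent anti-GST bound to GST-tagged yeast transcription factors. These were applied at about 100-200 nM to universal all-10-mer Agilent arrays double-stranded by primer extension.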
row,Sequence,PBM E-score
1,ACGAGGGC,0.374
2,GAGGCGTA,0.155
3,AACGCCGC,-0.00584
4,CCCAACCA,0.0792
5,CATAAACG,0.437
6,CAACGAGG,0.343
7,ACGTACAG,0.186
8,CATATATC,0.0903
9,CCGCCTAG,-0.193
10,CATATCCA,-0.0799
11,TCGAGAAA,0.0202
12,ATGGGAGG,-0.116
13,GTACGATA,0.456
14,AAGCGTGT,-0.18
15,TGAATTAA,0.099
16,CGTATGTC,0.342
17,CGGCACTA,-0.0606
18,CGTAAAGC,0.348
19,TGCGCAAA,-0.077
20,CATATACG,0.445
21,CGAAAATC,0.162
22,AAACGGCC,0.29
23,CCGTTCGA,0.152
24,AATTGCTA,-0.0544
25,CAAAACGA,0.278
26,TATGGGAA,-0.0838

row,Sequence,PBM E-score
1,AGTATAAC,0.0917
2,GACAGAGA,0.0187
3,ACGAGGAT,0.387
4,AGATCGTA,0.389
5,CGTAGCGC,0.273
6,AAGGGCCC,-0.0372
7,ACGAGAGC,0.399
8,GCGACGCA,0.173
9,AGCGCCGC,-0.188
10,CATACCGC,-0.0365
11,GCAGGACA,-0.0743
12,ATCTGTAG,-0.116
13,TGCGACCA,0.215
14,ATCTCGAG,-0.0735
15,CGTGGACC,-0.108
16,ACCGACGT,0.329
17,TCGTAACA,0.425
18,CGTACACA,0.402
19,GTATGAAC,0.234
20,ATAGTACA,0.151
21,GTTGAAAC,0.0017
22,CGTGTGCA,-0.0516
23,TACGTACA,0.328
24,GCAAACGC,0.0881
25,GTTTCCTA,0.0344
26,AGCCATTA,0.18

row,Sequence,PBM E-score
1,GTACGGCA,0.395
2,GGTACGCA,0.263
3,TAAACGTA,0.38
4,TGCAAGAA,-0.0877
5,TCGTTCCA,0.475
6,CAATCGTG,-0.215
7,CTAACCGC,0.0805
8,CCTAAAAG,-0.201
9,GCGGCACC,-0.0132
10,CGCGTTAC,0.159
11,GGAAACAC,0.0703
12,GAACCCGC,0.0274
13,CGTACGAC,0.444
14,AACGTATA,0.411
15,CGTTCCAG,0.418
16,CGACTGAA,0.163
17,AATAAACA,0.0258
18,AGAACGTG,-0.0515
19,CCGAGGAA,0.0818
20,GAAACGGC,0.2
21,CACGTCCG,-0.21
22,ACGGCGAG,0.214
23,CTCGTGGA,-0.0176
24,GAATCGAC,0.163
25,AAAGGGTC,-0.109
26,ACCATAGC,-0.261

row,Sequence,PBM E-score
1,CGGGTACG,0.452
2,ATCGTTAG,0.201
3,GGAACGCA,0.23
4,GACCCTCC,0.00379
5,AATATACT,-0.0273
6,ACGGGTTA,0.217
7,AGTACCCC,-0.0697
8,AGTCCAAA,-0.108
9,TCGCACCA,0.324
10,CGTTCATA,0.386
11,ACGAAACA,0.335
12,CCGTATGC,0.268
13,CTACGAAG,0.297
14,AGAGTCAG,-0.111
15,ACTTCGAG,-0.105
16,GGTACACC,0.0576
17,ACGAACGG,0.392
18,CGTATCAA,0.386
19,GAGAGGGA,-0.212
20,ACGTTCCC,0.269
21,CCGAGAAA,0.247
22,AAACGATC,0.423
23,CACCGTAG,0.0943
24,ACGGTACT,0.0921
25,ACAGAAGT,-0.182
26,ATCGTTCG,0.373

row,Sequence,PBM E-score
1,ATTCGTAG,0.325
2,AGTCGTGA,0.0257
3,ACGATCTA,0.22
4,CTAGCGGC,-0.29
5,AGATGAAG,-0.13
6,AAGCCGAA,-0.0177
7,ACTCGTCC,-0.139
8,GCTTCCGA,0.0694
9,AACCCCGT,0.0296
10,CAGATTTA,0.156
11,ACGAGCCA,0.404
12,CACGACCG,0.0498
13,AGATCGTG,-0.0112
14,GTACGGAC,0.372
15,ATAGGAGC,-0.162
16,AAAGGCTT,-0.177
17,AAACGGCA,0.294
18,ATACGGCC,0.388
19,ATTCGTGA,-0.00041
20,CATACGCC,0.182
21,AGCTCAGG,-0.211
22,GCAGCCGC,-0.0784
23,CGTTCGTC,0.314
24,GGGCCGTA,0.333
25,GAGAGCGC,-0.0803
26,ATATACCG,0.21

row,Sequence,PBM E-score
1,CATACGCA,0.216
2,ACAATCCT,-0.0917
3,ACGAACCC,0.28
4,CCGCTTTC,-0.0554
5,AATCGACC,-0.0105
6,AGAAACGG,0.272
7,CTTACGAA,0.391
8,ACGACGGA,0.388
9,CGTTCATC,0.354
10,ATTCCGAC,-0.0388
11,AATCGAGG,0.0537
12,GTAAACTA,0.188
13,GCGAGGCC,0.251
14,AACGATGA,0.386
15,GGTCGCAC,0.228
16,ACGTACCA,0.306
17,CTCCTCTC,-0.0778
18,CACGTATA,0.386
19,CACGATGA,0.19
20,ATACGAAG,0.466
21,ATGGTCTG,-0.0872
22,AAGATACA,-0.046
23,GTCGTTTA,0.491
24,AGATTCCT,-0.227
25,ATCGCCGA,0.00202
26,CATATACC,-0.0901

row,Sequence,PBM E-score
1,GACTGAAC,0.0447
2,GACGACCC,-0.108
3,TGCGAGCA,0.238
4,ATTATACG,0.476
5,AGACGACC,0.0158
6,GGCTGAAA,-0.0667
7,GTTAACTA,0.106
8,CCAACTTA,-0.115
9,AGCAATAA,-0.127
10,CGTTCCCA,0.443
11,AAATCGTA,0.393
12,AACGAATA,0.371
13,CGTATGAA,0.415
14,ACGGGTCG,0.267
15,ACCGTAAG,0.212
16,ACACGGTG,-0.0453
17,CTCGTAAA,0.475
18,GACGATAA,0.0921
19,AGACGGTA,-0.121
20,CGTATAAA,0.477
